Source: publication PMC5540273 (PLoS ONE, 2017)

tested on: T1, p38-gamma; conditions: concentration: 1 μM, replicates: in singlicate; n = 1
T1 construct: gene MAPK12
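Further: KINOMEscan kinase panel screen.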

| SMILES | %Inh |
| --- | --- |
| Nc1nc(-c2cccnc2)c(-c2ccnc3ccccc23)s1 [GW684083] | 0% |
| Fc1cccc(COc2ccc(Nc3ncnc4cc[nH]c34)cc2Cl)c1 | 20% |
| N#Cc1ccc(Oc2ccc(Nc3ncnc4cc[nH]c34)cc2Cl)cc1 | 10% |
| Cc1cccc(-c2nc(Nc3ccc4[nH]nnc4c3)c3ccccc3n2)n1 [GW867587] | 0% |
| FC(F)(F)c1cc(Nc2nccc(-c3c(-c4ccc(Cl)cc4)nn4ncccc34)n2)ccc1Cl [GW829351] | 0% |
| O=C(CCO)NCCn1ccc2ncnc(Nc3ccc(Oc4cccc(C(F)(F)F)c4)c(Cl)c3)c21 | 5% |
| Cn1ccc2ncnc(Nc3ccc(Oc4cccc(Cl)c4)c(Cl)c3)c21 | 8% |
| COc1cc2c(Nc3cccc(NC(=O)c4ccccc4)c3)ncnc2cc1OCCCN1CCOCC1 [GSK223810] | 6% |
| Cl.Cl.c1ccc(-c2cc3ccncc3cc2OC2CCNCC2)cc1 [GSK1122999] | 40% |
| CCC(CC)(CC)n1cnc2c(N)ncnc21 [SKF-97620] | 1% |
| FC(F)(F)c1ccc(-c2cc(-c3c[nH]nc3-c3ccccn3)ccn2)cc1 [GW599550] | 16% |
| COc1ccc(Nc2nccc(N3CCC(NC(=O)c4cccc(NC(C)=O)c4)C3)n2)cc1 (stereo not drawn) [GSK1379732] | 7% |
| Cl.c1ccc(Cn2ccc3cc(Nc4ncnc5ccccc45)ccc32)cc1 [GW275568] | 8% |
| CCc1nc(-c2cccc(C)c2)c(-c2ccnc(NC(=O)c3ccccc3)c2)s1 | 32% |
| COc1ccc(-c2oc3ncnc(N)c3c2-c2ccc(OC)cc2)cc1 [SB-589132] | 8% |
| Cl.c1ccc(Cn2ncc3cc(Nc4ncnc5ccccc45)ccc32)cc1 [GW273749] | 0% |
| Oc1ccc2ncnc(Nc3ccc(OCc4ccccc4)cc3)c2c1 [GI262866] | 0% |
| Nc1nccc2scc(-c3ccc4c(c3)CCN4C(=O)Cc3cc(F)ccc3F)c12 [GSK2587663] | 0% |
| CSc1ccc(NC2=C(c3ccccc3Cl)C(=O)NC2=O)cc1 [SB-342411] | 35% |
| Clc1cc(Nc2ncnc3cc[nH]c23)ccc1OCc1ccccn1 | 22% |
| NC(=O)c1sc(-n2cnc3ccccc32)cc1OCc1ccccc1F [GSK1024306] | 0% |
| COC(=O)c1c(-c2ccccc2)c2cc(Cl)ccc2c(=O)n1Cc1ccc(S(C)(=O)=O)cc1 | 23% |
| Cn1cc(-c2ccc3c(c2)CCN3C(=O)Cc2cccc(C(F)(F)F)c2)c2c(N)ncnc21 [GSK2606414] | 2% |
| Nc1nc(-c2ccc3c(N)n[nH]c3c2)cc(N2CCCCC2)n1 [GSK2228768] | 0% |
